Our source for the growth values is PubChem BioAssay (NCI).

About 83,000 compounds went through this panel and 20% of them were active in at least one assay; those are over-represented in the sample as a whole.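 Single-dose data. Exposure time 48 hours. Values below 10 considered active.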 A number with no mark means an inactive call. The source made the active and inactive calls.

Holding throughout (test): NCI-60 one-dose screen, 48 h (100 = growth as untreated, 0 = no growth, -100 = all killed)
Holding throughout (conditions): 10 µM unless noted

The test system of experiment [1] is T-47D breast.
For experiment [2], the system named is BT-549 breast.
Experiment [3] concerns MDA-MB-435 melanoma.
In experiment [4] the test system is SW-620 colon.
Experiment [5] concerns MCF7 breast.
Experiment [6] concerns HCT-116 colon.
Experiment [7] deals with HCC-2998 colon.
Experiment [8] relates to KM12 colon.

As to `Cn1c(=O)cc2c3c(c(NCCCO)ccc31)C(=O)c1ccccc1-2`, the growth is 51.8% in experiment [1]; 73.6% in experiment [2]; 44% in experiment [3]; 32.6% in experiment [4]; 27.6% in experiment [5]; 16.5% in experiment [6]. Moreover, the growth is 49.1% in experiment [7] and 42.7% in experiment [8].
Consider `Nc1ncnc2c1C(c1ccc(Br)cc1)c1sc3c(F)cccc3c1O2` (stereo not given), for which the growth in experiment [1] is 74.9%; in experiment [2], 100%; in experiment [3], 107%; in experiment [4], 94.5%; in experiment [5], 55.9%; in experiment [6], 95%. Also, the values for the growth in experiment [7] and in experiment [8] were 120% and 91.8%, respectively.
Regarding `O=C1/C(=C/c2ccccc2O)CC/C1=C\c1ccccc1O`, the growth in experiment [1] is 47.3%; in experiment [2], 2% (active); in experiment [3] it was 26.4%; in experiment [4] it was 55.1%; in experiment [5], 24.3%; in experiment [6], 16.7%. Further, the figures for the growth in experiment [7] and in experiment [8] were 104% and 75.7%, respectively.
Take `Cn1ccc(=O)c(C(=O)Nc2nsc3ccc([N+](=O)[O-])cc23)c1`: the growth was 74.6% in experiment [1]; 69.8% in experiment [2]; 75.6% in experiment [3]; 56.5% in experiment [4]; 34.7% in experiment [5]; 56.2% in experiment [6]. Besides, the figures for the growth in experiment [7] and in experiment [8] were 87% and 65.3%, respectively.
Take `C[PH+](c1nc2ccccc2nc1[PH+](C)C(C)(C)C)C(C)(C)C.C[PH+](c1nc2ccccc2nc1[PH+](C)C(C)(C)C)C(C)(C)C.[Au+].[Cl-]` (stereo not given): the growth is -79.9% (active) in experiment [1]; -74.4% (active) in experiment [2]; -79.3% (active) in experiment [3]; -100% (active) in experiment [4]; -84.3% (active) in experiment [5]; -100% (active) in experiment [6]. For the same molecule, the growth in experiment [7] was -100% (active); in experiment [8], -99.3% (active).
`CC(=O)n1nc(C(=O)OC(C)(C)c2ccccc2)c2ccccc21`: the growth was 86.3% in experiment [1]; 99.6% in experiment [2]; 92.1% in experiment [3]; 103% in experiment [4]; 94% in experiment [5]; 94.8% in experiment [6]. Further, the growth in experiment [7] is 98.2%; in experiment [8] it was 94.7%.
For `N#Cc1nc(-c2ccc(Cl)cc2)oc1S(=O)(=O)N1CCN(c2ccc(F)cc2)CC1`, the growth in experiment [1] was 89.3%; in experiment [2] it was 100%; in experiment [3] it was 100%; in experiment [4], 72.8%; in experiment [5] it was 83.5%; in experiment [6], 78.7%. Besides, the growth in experiment [7] was 99.4%; in experiment [8], 102%.
Take `CSc1nc2ccccc2cc1/C=C1/C=C(c2ccccc2)NC1=O`: the growth in experiment [1] is 79.9%; in experiment [2] it was 77.4%; in experiment [3] it was 3.27% (active); in experiment [4], 55.4%; in experiment [5] it was 49.8%; in experiment [6], 56.8%. The growth is 93.2% in experiment [7] and 59.6% in experiment [8].
Consider `CN(c1cc2ncc(=O)[nH]c2cc1NC(N)=NCc1ccc(Cl)cc1)C1CCCCC1`, for which the growth in experiment [1] is 47.6%; in experiment [2], 82%; in experiment [3], 40.2%; in experiment [4], 6.15% (active); in experiment [5], -44.2% (active); in experiment [6] it was 24.9%. Further, the growth is -10.5% (active) in experiment [7] and 28.7% in experiment [8].
With `O=C(/C=C/c1cccc(Cl)c1)c1ccc(Nc2nc(Nc3ccc(F)cc3)nc(Nc3ccc(Cl)cc3)n2)cc1`, the growth in experiment [1] was 113%; in experiment [2] it was 172%; in experiment [3], 117%; in experiment [4], 104%; in experiment [5] it was 230%; in experiment [6] it was 82.3%. For the same molecule, the growth in experiment [7] is 98.2%; in experiment [8], 112%.
For `O=C1/C(=C/c2ccccc2Br)COc2ccc(O)cc21`, the growth is 83.7% in experiment [1]; 53.9% in experiment [2]; 40.9% in experiment [3]; 18.3% in experiment [4]; 9.13% (active) in experiment [5]; 18.6% in experiment [6]. Moreover, the growth in experiment [7] is 100%; in experiment [8], 23.9%.
For `CCN1C(=O)N(CC)C2C1NN=c1s/c(=C\c3ccccc3F)c(=O)n12` (stereo not given), the growth is 55.2% in experiment [1]; 7.28% (active) in experiment [2]; -37.4% (active) in experiment [3]; 18.2% in experiment [4]; 15.2% in experiment [5]; 7.85% (active) in experiment [6]. For the same molecule, the growth in experiment [7] is 12.8%; in experiment [8] it was 4.31% (active).
Take `COc1ccc(OC)c(-c2nc(SCC(=O)c3ccc(C#N)cc3)[nH]c(=O)c2C#N)c1`: the growth in experiment [1] was 117%; in experiment [2], 99.4%; in experiment [3], 100%; in experiment [4] it was 98.6%; in experiment [5], 100%; in experiment [6] it was 95%. Besides, the figures for the growth in experiment [7] and in experiment [8] were 95.9% and 91.8%, respectively.
On to `COc1ccc(-c2cc(-c3ccc(Cl)cc3)c(C#N)c(=O)n2Cc2ccc(C(=O)Nc3ccccc3N)cc2)cc1`, for which the growth is 72.7% in experiment [1]; 56.5% in experiment [2]; 44.9% in experiment [3]; 78.9% in experiment [4]; 40.1% in experiment [5]; 69.2% in experiment [6]. Further, the growth in experiment [7] was 107%; in experiment [8] it was 57.3%.
For the molecule `C=CCc1c(O)c(C(=O)/C=C/c2ccccc2)c(OC)c2ccoc12`, the growth in experiment [1] is 41.3%; in experiment [2] it was 34.3%; in experiment [3], 26.4%; in experiment [4] it was 39.9%; in experiment [5], 16.1%; in experiment [6], 22.9%. In addition, the growth in experiment [7] is 50.4%; in experiment [8], 45.2%.
